In ChEMBL document CHEMBL2218924, “A broad activity screen in support of a chemogenomic map for kinase signalling research and drug discovery” (Biochem J, 2013):

Assays:
[1] = biological target: T1, Ephrin type-A receptor 3 (Homo sapiens) (UniProt P29320); conditions: at 10 µM
T1 sequence (whole entry): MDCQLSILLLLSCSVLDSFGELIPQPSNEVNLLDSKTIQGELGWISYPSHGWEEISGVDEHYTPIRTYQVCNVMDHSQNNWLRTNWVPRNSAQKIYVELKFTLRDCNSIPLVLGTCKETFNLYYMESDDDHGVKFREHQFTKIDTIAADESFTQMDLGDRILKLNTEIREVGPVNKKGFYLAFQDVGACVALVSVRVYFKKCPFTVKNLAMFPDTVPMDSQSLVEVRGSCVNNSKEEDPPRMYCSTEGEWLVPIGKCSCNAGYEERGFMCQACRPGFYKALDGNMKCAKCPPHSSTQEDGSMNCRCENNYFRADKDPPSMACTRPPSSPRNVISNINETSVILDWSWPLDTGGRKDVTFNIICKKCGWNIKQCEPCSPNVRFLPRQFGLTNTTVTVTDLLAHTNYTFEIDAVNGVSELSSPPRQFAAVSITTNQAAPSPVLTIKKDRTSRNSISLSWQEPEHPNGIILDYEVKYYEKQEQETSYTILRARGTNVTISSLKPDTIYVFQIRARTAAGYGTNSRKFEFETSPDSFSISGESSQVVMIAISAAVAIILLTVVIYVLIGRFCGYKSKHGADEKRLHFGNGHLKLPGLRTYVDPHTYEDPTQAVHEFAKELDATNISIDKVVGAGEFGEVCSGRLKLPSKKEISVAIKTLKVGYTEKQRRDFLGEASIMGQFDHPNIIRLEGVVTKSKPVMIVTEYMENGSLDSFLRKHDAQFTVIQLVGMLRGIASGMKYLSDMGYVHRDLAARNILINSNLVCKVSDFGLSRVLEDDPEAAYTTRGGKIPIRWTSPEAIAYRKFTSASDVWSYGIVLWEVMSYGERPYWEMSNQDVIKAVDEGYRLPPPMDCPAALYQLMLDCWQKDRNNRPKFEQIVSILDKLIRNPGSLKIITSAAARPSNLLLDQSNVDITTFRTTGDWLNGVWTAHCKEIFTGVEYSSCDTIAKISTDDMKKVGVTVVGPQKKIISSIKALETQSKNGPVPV

[2] = biological target: Ephrin type-A receptor 4 (Homo sapiens) (UniProt P54764); conditions: at 10 µM
[3] = biological target: Ephrin type-A receptor 5 (Homo sapiens) (UniProt P54756); conditions: at 10 µM
[4] = biological target: Ephrin type-A receptor 7 (Homo sapiens) (UniProt Q15375); conditions: at 1 µM
[5] = biological target: Ephrin type-A receptor 7 (Homo sapiens) (UniProt Q15375); conditions: at 10 µM
[6] = biological target: T2, Ephrin type-A receptor 8 (Homo sapiens) (UniProt P29322); conditions: at 1 µM
T2 sequence (whole entry): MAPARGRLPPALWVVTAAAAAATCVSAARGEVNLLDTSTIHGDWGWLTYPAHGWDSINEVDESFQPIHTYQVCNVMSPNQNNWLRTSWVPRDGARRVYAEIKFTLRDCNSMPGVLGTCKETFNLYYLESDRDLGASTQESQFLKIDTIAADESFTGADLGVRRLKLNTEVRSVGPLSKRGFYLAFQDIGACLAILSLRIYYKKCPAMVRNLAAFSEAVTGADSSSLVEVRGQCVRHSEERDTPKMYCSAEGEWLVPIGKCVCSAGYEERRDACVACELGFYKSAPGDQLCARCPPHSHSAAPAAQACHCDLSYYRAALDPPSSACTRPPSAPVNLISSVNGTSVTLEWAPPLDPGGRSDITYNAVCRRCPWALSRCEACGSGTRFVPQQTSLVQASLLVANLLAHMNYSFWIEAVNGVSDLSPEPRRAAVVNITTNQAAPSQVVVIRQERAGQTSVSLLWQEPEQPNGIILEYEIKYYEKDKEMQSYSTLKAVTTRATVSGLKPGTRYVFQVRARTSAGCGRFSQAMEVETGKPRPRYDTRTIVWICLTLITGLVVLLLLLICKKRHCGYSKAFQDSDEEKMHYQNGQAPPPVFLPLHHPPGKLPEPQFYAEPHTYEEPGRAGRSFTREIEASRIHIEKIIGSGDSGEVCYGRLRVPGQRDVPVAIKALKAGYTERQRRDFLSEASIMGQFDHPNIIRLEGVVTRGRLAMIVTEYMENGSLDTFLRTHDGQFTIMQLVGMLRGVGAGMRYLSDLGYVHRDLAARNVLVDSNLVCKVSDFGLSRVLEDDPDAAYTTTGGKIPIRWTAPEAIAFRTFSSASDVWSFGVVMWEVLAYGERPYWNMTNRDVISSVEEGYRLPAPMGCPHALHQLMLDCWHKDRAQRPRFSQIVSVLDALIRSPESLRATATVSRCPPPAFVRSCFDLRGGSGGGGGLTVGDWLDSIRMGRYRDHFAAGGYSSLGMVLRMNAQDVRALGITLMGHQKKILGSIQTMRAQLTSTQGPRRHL

[7] = biological target: T2, Ephrin type-A receptor 8 (Homo sapiens); conditions: at 10 µM
[8] = biological target: T3, Ephrin type-B receptor 1 (Homo sapiens) (UniProt P54762); conditions: at 1 µM
T3 sequence (whole entry): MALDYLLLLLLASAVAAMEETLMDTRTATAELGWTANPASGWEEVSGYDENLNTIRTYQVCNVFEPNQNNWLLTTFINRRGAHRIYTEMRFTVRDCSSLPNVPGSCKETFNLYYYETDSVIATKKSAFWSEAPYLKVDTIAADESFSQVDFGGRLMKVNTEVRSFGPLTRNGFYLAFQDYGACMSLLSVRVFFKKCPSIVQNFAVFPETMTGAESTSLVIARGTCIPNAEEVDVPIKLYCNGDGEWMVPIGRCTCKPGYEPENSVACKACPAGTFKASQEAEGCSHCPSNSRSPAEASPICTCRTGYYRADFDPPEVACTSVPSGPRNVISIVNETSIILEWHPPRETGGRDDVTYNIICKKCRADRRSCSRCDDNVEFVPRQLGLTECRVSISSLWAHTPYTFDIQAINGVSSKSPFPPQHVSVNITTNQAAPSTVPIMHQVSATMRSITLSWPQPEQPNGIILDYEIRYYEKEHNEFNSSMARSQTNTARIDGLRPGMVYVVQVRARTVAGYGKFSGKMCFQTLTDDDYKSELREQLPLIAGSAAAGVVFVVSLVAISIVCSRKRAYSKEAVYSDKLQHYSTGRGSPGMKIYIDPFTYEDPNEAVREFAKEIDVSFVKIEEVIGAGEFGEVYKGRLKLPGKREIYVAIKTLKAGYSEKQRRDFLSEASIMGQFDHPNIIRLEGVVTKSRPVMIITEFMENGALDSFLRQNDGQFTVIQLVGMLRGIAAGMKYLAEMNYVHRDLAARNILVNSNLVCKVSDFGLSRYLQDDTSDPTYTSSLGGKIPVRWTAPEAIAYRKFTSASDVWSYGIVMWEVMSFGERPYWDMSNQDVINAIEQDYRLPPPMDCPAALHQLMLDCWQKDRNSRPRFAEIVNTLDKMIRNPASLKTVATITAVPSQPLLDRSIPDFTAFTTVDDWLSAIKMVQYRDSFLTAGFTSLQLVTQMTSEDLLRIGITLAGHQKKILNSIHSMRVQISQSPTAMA

[9] = biological target: T3, Ephrin type-B receptor 1 (Homo sapiens); conditions: at 10 µM
[10] = biological target: T4, Ephrin type-B receptor 2 (Homo sapiens) (UniProt P29323); conditions: at 10 µM
T4 sequence (whole entry): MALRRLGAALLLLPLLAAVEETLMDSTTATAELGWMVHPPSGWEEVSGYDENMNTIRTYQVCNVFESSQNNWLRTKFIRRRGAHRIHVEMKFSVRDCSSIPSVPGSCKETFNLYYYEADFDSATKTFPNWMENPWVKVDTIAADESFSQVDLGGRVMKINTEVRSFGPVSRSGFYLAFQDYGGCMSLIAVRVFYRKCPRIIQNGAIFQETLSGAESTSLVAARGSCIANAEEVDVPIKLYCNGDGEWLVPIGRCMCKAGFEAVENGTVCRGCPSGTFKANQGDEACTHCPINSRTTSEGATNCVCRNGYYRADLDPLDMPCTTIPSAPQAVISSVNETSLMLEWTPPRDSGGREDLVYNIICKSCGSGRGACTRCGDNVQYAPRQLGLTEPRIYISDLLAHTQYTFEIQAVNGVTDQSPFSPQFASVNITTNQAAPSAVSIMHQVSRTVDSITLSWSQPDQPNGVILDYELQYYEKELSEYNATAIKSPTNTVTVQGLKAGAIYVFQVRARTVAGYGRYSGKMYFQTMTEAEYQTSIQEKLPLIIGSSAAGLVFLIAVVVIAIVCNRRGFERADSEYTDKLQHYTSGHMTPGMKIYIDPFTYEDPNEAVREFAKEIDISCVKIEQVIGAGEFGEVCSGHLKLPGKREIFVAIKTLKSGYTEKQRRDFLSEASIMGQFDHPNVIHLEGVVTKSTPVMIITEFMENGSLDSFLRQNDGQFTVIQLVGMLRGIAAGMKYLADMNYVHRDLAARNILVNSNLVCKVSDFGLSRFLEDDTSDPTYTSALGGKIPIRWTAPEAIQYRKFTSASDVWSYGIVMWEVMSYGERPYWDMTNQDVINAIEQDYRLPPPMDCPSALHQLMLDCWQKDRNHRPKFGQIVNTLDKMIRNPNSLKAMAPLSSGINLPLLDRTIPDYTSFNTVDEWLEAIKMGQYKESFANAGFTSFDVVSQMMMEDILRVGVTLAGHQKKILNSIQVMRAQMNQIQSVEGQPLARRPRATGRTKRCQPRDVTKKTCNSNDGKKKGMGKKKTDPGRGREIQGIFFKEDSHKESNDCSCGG

[11] = biological target: T5, Ephrin type-B receptor 3 (Homo sapiens) (UniProt P54753); conditions: at 1 µM
T5 sequence (whole entry): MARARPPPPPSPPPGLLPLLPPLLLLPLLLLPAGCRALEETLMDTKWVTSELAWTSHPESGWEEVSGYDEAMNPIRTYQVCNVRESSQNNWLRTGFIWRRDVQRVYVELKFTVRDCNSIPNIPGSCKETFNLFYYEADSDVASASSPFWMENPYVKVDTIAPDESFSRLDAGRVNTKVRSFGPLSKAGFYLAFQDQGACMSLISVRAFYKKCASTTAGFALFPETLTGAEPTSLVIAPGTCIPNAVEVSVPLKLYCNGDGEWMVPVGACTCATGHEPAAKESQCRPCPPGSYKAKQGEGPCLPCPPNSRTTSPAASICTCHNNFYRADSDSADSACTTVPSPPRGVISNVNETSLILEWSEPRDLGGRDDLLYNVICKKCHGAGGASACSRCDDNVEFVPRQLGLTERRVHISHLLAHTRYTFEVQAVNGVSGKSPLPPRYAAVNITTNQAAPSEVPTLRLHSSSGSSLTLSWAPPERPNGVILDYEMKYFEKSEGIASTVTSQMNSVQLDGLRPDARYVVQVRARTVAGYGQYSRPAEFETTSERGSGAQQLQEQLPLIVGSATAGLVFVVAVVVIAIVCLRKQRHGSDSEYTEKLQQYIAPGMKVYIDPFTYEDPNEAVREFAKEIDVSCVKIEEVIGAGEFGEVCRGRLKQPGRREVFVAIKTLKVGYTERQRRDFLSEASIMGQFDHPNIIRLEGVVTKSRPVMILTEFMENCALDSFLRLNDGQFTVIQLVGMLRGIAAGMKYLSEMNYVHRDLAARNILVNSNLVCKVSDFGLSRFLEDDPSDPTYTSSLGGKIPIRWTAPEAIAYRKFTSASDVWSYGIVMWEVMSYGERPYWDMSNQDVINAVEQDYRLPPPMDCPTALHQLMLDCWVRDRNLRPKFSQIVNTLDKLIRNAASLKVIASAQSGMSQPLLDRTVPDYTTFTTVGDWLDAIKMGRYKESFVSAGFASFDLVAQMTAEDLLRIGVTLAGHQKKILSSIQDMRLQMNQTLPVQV

[12] = biological target: T5, Ephrin type-B receptor 3 (Homo sapiens); conditions: at 10 µM
[13] = biological target: Receptor tyrosine-protein kinase erbB-4 (Homo sapiens) (UniProt Q15303); conditions: at 1 µM
[14] = biological target: Receptor tyrosine-protein kinase erbB-4 (Homo sapiens) (UniProt Q15303); conditions: at 10 µM

Chain of Receptor tyrosine-protein kinase erbB-4 (Homo sapiens) (Q15303 whole entry): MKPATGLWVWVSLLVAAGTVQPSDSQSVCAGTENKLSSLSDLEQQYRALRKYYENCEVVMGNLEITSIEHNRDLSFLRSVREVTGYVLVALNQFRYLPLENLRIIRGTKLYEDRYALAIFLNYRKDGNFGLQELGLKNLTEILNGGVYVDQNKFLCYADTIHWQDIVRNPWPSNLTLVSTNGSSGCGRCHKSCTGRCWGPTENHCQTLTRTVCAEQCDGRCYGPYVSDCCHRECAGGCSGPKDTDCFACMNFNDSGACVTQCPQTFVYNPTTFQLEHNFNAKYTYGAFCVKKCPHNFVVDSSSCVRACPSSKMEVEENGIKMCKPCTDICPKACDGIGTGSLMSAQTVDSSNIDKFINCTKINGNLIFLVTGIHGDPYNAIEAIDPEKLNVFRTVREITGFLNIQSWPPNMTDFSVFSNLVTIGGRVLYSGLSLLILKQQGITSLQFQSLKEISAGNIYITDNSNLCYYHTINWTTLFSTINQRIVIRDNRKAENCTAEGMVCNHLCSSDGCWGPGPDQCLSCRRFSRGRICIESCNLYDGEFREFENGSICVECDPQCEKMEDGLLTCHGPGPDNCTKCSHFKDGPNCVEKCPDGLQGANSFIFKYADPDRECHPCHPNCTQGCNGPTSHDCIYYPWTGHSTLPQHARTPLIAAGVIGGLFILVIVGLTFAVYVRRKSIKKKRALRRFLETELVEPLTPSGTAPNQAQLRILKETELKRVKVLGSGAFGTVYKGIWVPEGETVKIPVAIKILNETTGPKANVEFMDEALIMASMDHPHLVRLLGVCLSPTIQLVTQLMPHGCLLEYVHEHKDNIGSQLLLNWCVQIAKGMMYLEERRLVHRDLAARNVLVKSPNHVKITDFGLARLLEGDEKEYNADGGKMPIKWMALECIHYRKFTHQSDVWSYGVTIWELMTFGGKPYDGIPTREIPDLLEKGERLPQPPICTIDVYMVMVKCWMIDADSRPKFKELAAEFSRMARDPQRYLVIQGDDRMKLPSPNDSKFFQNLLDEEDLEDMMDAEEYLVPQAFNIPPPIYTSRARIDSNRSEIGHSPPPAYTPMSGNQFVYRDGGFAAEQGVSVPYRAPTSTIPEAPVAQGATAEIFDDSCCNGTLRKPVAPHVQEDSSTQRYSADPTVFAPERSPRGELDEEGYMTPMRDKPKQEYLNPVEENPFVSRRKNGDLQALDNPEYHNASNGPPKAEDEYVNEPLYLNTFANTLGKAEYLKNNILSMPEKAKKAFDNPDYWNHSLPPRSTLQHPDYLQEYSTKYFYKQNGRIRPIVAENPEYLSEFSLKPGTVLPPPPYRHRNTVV
Chain of Ephrin type-A receptor 7 (Homo sapiens) (Q15375 28-998 limits assumed): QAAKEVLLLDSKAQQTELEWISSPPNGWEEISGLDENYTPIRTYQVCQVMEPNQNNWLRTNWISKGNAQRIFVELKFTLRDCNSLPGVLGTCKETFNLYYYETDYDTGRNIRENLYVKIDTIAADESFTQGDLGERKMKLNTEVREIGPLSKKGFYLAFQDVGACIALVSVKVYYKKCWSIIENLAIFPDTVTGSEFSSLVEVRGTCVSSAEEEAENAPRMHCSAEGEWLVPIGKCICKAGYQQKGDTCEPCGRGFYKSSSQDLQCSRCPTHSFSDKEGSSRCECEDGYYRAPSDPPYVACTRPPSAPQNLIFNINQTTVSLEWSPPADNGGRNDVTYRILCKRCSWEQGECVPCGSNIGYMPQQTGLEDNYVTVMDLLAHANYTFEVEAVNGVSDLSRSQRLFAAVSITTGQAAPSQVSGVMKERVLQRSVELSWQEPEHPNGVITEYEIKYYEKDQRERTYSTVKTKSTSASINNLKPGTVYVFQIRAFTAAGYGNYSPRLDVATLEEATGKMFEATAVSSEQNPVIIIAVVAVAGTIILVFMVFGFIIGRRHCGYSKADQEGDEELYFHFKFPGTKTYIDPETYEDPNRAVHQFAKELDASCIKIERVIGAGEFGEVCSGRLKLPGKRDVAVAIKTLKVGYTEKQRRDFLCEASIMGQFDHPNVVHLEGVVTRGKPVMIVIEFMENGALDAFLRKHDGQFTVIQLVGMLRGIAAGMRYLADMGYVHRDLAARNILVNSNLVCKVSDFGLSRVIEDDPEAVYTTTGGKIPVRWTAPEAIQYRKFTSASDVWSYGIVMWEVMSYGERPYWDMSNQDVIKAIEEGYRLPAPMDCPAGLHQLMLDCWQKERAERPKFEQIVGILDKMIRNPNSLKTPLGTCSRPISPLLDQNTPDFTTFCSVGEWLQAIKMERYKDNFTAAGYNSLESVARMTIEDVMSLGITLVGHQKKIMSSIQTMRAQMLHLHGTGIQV
Chain of Ephrin type-A receptor 4 (Homo sapiens) (P54764 whole entry): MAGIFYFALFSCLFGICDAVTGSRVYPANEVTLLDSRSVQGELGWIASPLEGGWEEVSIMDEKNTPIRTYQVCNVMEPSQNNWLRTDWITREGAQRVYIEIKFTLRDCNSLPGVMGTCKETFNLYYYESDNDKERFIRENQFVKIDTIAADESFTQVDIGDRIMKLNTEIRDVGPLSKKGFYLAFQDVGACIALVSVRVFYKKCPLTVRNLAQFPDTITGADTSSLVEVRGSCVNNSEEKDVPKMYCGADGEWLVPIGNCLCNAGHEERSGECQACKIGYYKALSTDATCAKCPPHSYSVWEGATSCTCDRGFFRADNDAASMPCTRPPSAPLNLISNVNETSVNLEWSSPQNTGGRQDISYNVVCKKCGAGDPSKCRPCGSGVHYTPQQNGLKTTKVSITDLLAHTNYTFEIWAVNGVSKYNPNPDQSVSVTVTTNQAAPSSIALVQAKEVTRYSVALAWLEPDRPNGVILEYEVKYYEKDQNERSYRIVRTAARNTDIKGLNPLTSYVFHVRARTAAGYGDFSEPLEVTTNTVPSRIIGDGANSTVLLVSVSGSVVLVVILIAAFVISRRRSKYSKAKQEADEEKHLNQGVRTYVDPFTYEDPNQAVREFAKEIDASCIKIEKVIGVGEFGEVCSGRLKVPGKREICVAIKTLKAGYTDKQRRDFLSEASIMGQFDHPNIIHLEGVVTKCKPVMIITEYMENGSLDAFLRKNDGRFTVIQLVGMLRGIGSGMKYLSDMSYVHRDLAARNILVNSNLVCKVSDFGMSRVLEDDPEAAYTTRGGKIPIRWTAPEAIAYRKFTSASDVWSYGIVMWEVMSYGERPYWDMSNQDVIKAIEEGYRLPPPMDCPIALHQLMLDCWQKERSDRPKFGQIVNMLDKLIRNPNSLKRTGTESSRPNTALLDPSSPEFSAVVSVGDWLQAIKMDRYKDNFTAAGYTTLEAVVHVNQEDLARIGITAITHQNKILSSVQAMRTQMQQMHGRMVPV
Chain of Ephrin type-A receptor 5 (Homo sapiens) (P54756 whole entry): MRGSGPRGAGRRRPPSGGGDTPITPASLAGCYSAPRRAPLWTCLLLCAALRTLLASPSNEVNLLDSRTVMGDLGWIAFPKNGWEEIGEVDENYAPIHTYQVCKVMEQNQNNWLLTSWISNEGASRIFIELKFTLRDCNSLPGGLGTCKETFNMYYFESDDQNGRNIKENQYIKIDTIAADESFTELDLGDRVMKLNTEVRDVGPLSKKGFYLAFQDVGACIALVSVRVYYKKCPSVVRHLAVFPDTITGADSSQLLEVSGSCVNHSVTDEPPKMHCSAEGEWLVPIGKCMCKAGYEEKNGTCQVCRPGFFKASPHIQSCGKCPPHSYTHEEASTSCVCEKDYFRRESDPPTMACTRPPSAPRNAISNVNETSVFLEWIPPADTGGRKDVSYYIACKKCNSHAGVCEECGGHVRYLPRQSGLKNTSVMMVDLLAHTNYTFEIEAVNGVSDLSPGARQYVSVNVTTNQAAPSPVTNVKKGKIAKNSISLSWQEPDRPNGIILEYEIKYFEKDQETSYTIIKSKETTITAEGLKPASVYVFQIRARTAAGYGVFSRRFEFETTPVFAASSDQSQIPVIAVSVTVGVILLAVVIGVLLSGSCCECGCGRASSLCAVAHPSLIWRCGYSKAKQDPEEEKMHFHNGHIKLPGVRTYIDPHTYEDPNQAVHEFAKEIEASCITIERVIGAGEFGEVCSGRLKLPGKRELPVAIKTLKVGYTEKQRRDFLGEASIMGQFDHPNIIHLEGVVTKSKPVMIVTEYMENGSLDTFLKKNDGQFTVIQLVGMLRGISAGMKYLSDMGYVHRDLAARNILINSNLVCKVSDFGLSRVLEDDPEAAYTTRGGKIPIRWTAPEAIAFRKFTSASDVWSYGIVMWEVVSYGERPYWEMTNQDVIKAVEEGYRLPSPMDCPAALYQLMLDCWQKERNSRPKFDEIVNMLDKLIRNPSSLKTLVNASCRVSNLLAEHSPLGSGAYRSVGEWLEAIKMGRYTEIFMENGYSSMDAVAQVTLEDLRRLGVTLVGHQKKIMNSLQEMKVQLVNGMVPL

CC(=O)c1ccc(N2CCOCC2)cc1O
residual activity [1]: 94%
residual activity [2]: 104%
residual activity [3]: 101%
residual activity [4]: 101%
residual activity [5]: 90%
residual activity [6]: 100%
residual activity [7]: 93%
residual activity [8]: 93%
residual activity [9]: 101%
residual activity [10]: 106%
residual activity [11]: 105% (inactive)
residual activity [12]: 107%
residual activity [13]: 93%
residual activity [14]: 107%
